Source: patent publication US20210230599, “STEM-LOOP COMPOSITIONS AND METHODS FOR INHIBITING INTERLEUKIN-8” (VITRISA THERAPEUTICS, INC., published 2021)

What follows are sequences tested against Interleukin-8 (IL8, CXCL8), C-terminal His-tagged (Homo sapiens, UniProt P10145 SEQ:1-72) (assay: competition; competition TR-FRET; deletion at position 16). Details: tags: C-terminal 6xHis (Sino Biological); ssRNA; 2'-F G, 2'-OMe A/C/U, 5' C6NH2, 3' idT.
Description: Activity of each of these variants were tested using a time resolved competition TR-FRET assay in which the labeled parent Aptamer 3 was competed with increasing concentrations of unlabeled variants for binding to IL8 (FIG. 14). Briefly, 2-fold dilutions of thermally equilibrated aptamers were made in TR-FRET Buffer (50 mM MOPS, pH 7.4, 125 mM NaCl, 5 mM KCl, 50 μM CHAPS, 0.1 mg/mL BSA, 1 mM CaCl₂, and 1 mM MgCl₂). 5 μL of aptamer or control solution was added to 5 μl mix of 10 nM C-terminal His-tagged-IL8, 60 nM ALEXA FLUOR® 647-labeled Aptamer, and 5 nM anti-His-Eu (Perkin Elmer) in a black wall low volume 384 well plate (Greiner). For control, 5 μl of 1000-fold excess of unlabeled parent aptamer or 5 μl TR-FRET buffer alone was added to the mix of ALEXA FLUOR® 647-labeled aptamer, His-IL8, and anti-His-Eu. The plate was covered with a plate seal and subsequently incubated in the dark for 1 hour at room temperature. The plate was read on a Biotek CYTATION™ 5 plate reader. Samples were excited at 330 nm and fluorescent values were collected at 665 nm. Data analysis was performed by subtracting the background value and plotting as percent inhibition, normalized to baseline in the absence of competitor. […]

Sequence | binding signal
UGAUGACGGUAGAUUUGGGUAGAGUGACCGCAUCU | ~5 fold worse than Aptamer 3
